A selection: hits, their analogues and other compounds. The true share with any hit is near 3.9%.
esBAF inh – SWI/SNF esBAF complex inhibition; actives 2% (n = 350,000); mouse ES cells, Bmi1-luciferase knock-in reporter, 24 h; 100% = twice the neutral-well signal; reporter increase, % at 12.5 µM; in the data active = activation above about 40%; inconclusive = no clear call, values can overlap the other calls;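 note: 0% = median of the plate's neutral control wells and 100% = double that signal; a rise in the Bmi1 reporter signal indicates esBAF inhibition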
HSF1 inh – HSF1 inhibition; NIH3T3-HGL HSE-luciferase, MG132-induced, luminescence 8 h; active compounds read low; activity change, negative = inhibition, % at 7.5 µM (by protocol); actives 0.77% (n = 300,000); AID 2098;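 active = more than half of replicate wells show activity change below -50%, luminescence cut by over half; inconclusive = some wells, but at most half, below -50%; inactive = no replicate well below -50%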;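 note: luciferase reports HSF-1 transcriptional activity via heat shock element; 0% = median of DMSO wells and -100% = zero luminescence signal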
MITF act – MITF TRPM1 promoter activation in melanoma cells. AID 588334. SK-MEL-5 TRPM1-promoter luciferase, 24 h; % of positive control, neutral wells = 0. actives 0.75% (n = 300,000). activation, % at 12.5 µM;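 active = mean activation of at least 80% with every replicate also reaching 80%; inconclusive = mean reaches 80% but some replicate falls short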;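 note: 0% = neutral control wells and 100% = parthenolide positive control wells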
Wnt bcat act – activators of Wnt/beta-catenin signaling. Wnt/beta-catenin reporter cell assay, activator, plate reader. AID 743398. activation, % at 9.35 µM. actives 1.2% (n = 300,000); in the data active = activation above about 30%, passing the limit was not always enough; inconclusive = no clear call, values can overlap the other calls;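 note: 0% = neutral control wells and 100% = positive control wells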
HSF1 activator – increases HSF-1 driven luciferase reporter signal; activation, % at 9 µM; NIH3T3-HGL HSF-1 luciferase reporter, MG132, 8 h; 100% = twice DMSO control signal; actives 1.7% (n = 300,000);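 active = mean replicate activation of at least 50% with a set share of replicates each reaching 50%; inconclusive = only one of those two conditions met; inactive = mean below 50% and too few replicates reaching it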;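 note: 0% = median of the neutral control wells and 100% = twice that signal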
* hit, by the source's call; ? = inconclusive; . = no result shown.

SMILES	esBAF inh	HSF1 inh	MITF act	Wnt bcat act	HSF1 activator
COc1cccc(/C=C/C(=O)c2ccc[nH]2)c1	60.4*	50.4	41.9	.	86.2*
COCCNC(=O)C[C@@H]1C[C@H]2c3cc(NC(=O)COC)ccc3O[C@H]2[C@H](CO)O1	-3.1	.	.	.	.
COc1ccc(NC(=O)N(C)C[C@H]2Oc3ncc(-c4cccnc4)cc3C(=O)N([C@H](C)CO)C[C@H]2C)cc1	5.7	.	.	.	.
COc1ccc(NC(=O)Nc2ccc3c(c2)C(=O)N([C@H](C)CO)C[C@H](C)[C@H](CN(C)C(=O)NC2CCCCC2)OCCCC[C@@H](C)O3)cc1	3.2	.	.	.	.
CN1CCN(/N=C/c2ccc(Cl)c(Cl)c2)CC1	.	-0.5	88.0*	.	-8.2
COc1ccccc1/C=C/C(=O)c1cc(Br)ccc1OC(=O)c1ccco1	7.6	76.4	-34.7	0.0	103.4*
O=C(COc1ccccc1)NNC(=O)c1cc2ccccc2o1	.	-8.4	10.9	.	-8.2
CC1CCCN(c2ccc(C(=O)NCc3cccs3)cn2)C1 (configuration not stated)	94.3*	25.1	79.3	.	18.1
Nc1ncnc2c(C3OC(CO)C(O)C3O)c[nH]c12 (configuration not stated)	.	90.8*	-99.0	-5.4	90.8*
CCCC(=O)Nc1ccc2c(c1)C(=O)N(C)C[C@@H](OC)[C@H](C)CN(C)[C@@H](C)CO2	-4.8	.	.	.	.
COc1ccc2c(c1OC)C(=O)OC2Nc1ccc(S(=O)(=O)N=C(N)N)cc1 (configuration not stated)	-3.0	-60.5*	-0.9	3.4	-69.2
COc1cccc(C(=O)Nc2cccc(-c3ccc(N4CCOCC4)nn3)c2)c1OC	19.8	12.2	?	28.2	25.7
O=[N+]([O-])c1cc(Cl)ccc1N1CCCC1	-3.8	-5.6	0.7	-5.4	10.1
C[C@@H]1CN([C@@H](C)CO)C(=O)c2cc(-c3ccc(F)cc3)cnc2O[C@@H]1CN(C)CC1CCCCC1	-4.9	.	.	.	.
O=C(Nc1nnc(-c2ccncc2)s1)C1CCCO1 (configuration not stated)	9.4	-10.6	10.7	.	-4.5
COc1ccccc1N/C(=N/S(=O)(=O)c1ccc(Cl)cc1)c1ccccc1	-7.1	6.5	4.4	.	16.9
O=C(C[C@H]1CC[C@H]2[C@@H](COC[C@H](O)CN2C(=O)Nc2ccc(F)cc2)O1)NCCc1ccncc1	2.0	.	.	.	.
O=[N+]([O-])c1ccc(N/N=C/c2ccccc2O)cc1	68.7*	69.8	35.1	6.4	72.7*
Cc1ccccc1S(=O)(=O)Nc1cccnc1	-1.6	10.3	2.3	.	18.2
CCc1ccc(NC(=S)Nc2ccc(S(=O)(=O)Nc3ncccn3)cc2)cc1	9.1	-55.6*	26.7	0.0	-50.6
C[C@@H]1CN([C@@H](C)CO)C(=O)c2cc(C3=CCCC3)cnc2O[C@@H]1CN(C)Cc1ccccc1C(=O)O	-6.4	.	.	.	.
O=C(Cc1nc2ccccc2[nH]1)c1ccc(Br)cc1	.	49.1	91.4*	16.6	101.3*
CC(=O)c1ccc(-c2ccc([C@H]3[C@H]4C=CC[C@@H](C)[C@@H]4C(=O)N3Cc3ccccc3)c(F)c2)cc1	-0.3	-5.8	4.9	4.7	-5.4
Cc1cc(C)nc(NC(=O)/C=C/c2ccccc2Cl)c1	.	35.8	54.1	43.8*	84.1*
Cc1ccc(SCCN2CCN(C)CC2)cc1	-1.2	17.8	4.5	-0.4	57.9*
SMILES	esBAF inh	HSF1 inh	MITF act	Wnt bcat act	HSF1 activator
O=c1cc(-c2ccc3c(c2)OCCO3)oc2ccc(Cl)cc12	-8.6	14.0	4.8	47.2*	30.8
CCOc1ccc(-n2nnnc2-c2nc3ccccc3s2)cc1	.	-57.5*	-18.8	-5.3	-65.4
CCOC(=O)N(C)C[C@H]1OCc2ccccc2-c2c(n(C)c3ccccc23)C(=O)N([C@@H](C)CO)C[C@@H]1C	-8.6	.	.	.	.
Nn1c(SCc2ccccc2F)nnc1-c1cccnc1	.	27.0	.	51.8*	26.1
O=C(C[C@H]1C=C[C@@H](NS(=O)(=O)c2ccc(F)cc2)[C@H](CO)O1)NCCc1ccncc1	-2.5	.	.	.	.
COc1ccccc1CNC(=O)C[C@@H]1C=C[C@@H](NC(=O)CC2CC2)[C@H](CO)O1	-5.4	.	.	.	.
CC(=O)Nc1ccc(NC2=C/C(=N/S(=O)(=O)c3cccs3)c3ccccc3C2=O)cc1	.	-94.7*	-101.8	-12.6	-94.3
O=C(C[C@@H]1C=C[C@@H](NC(=O)C2CC2)[C@H](CO)O1)Nc1ccccc1	-0.5	.	.	.	.
COc1ccc(C(C#N)N2N=C(C)CC2c2ccccc2)cc1 (configuration not stated)	0.0	-1.6	-10.9	2.2	-8.4
COC(=O)Cc1ccc2sc(-c3ccccc3)nc2c1	38.7	29.8	21.2	.	61.5*
Cc1ccc(-c2ccc3c(c2)O[C@@H](CN(C)Cc2ccc(C(=O)O)cc2)[C@@H](C)CN([C@H](C)CO)S3(=O)=O)cc1	-1.3	.	.	.	.
CN1c2ccc(-c3ccccc3)cc2[C@@H]2[C@@H](CCN2C(=O)Cc2ccccc2)[C@@H]1CO	0.4	.	.	.	.
COc1ccc(NC(=O)CCc2nnc3ccc(NCc4ccc5c(c4)OCO5)nn23)cc1	-2.7	23.3	4.4	-1.0	66.3*
Cc1ccc(S(=O)(=O)N(C)C[C@@H]2Oc3ncccc3C(=O)N([C@H](C)CO)C[C@@H]2C)cc1	1.5	.	.	.	.
Cn1c(CSc2nc3ccccc3s2)nc2ccccc21	49.5*	60.0	75.1	.	76.2*
Cc1ccc(-c2csc(NC(=O)c3ccc([N+](=O)[O-])o3)n2)cc1	9.4	37.6	-44.1	0.5	64.8*
CN(Cc1ccccc1)C(=O)c1[nH]cnc1C(=O)Nc1cccc(Cl)c1	44.7*	.	46.6	15.4	.
O=C1N=C(N2CCCC2)S/C1=C\C=C\c1ccccc1	.	-75.7*	.	-0.2	-79.5
COC(=O)C[C@@H]1CC[C@H]2[C@@H](COc3ccc(NC(=O)C4CCOCC4)cc3C(=O)N2C)O1	1.8	.	.	.	.
CCCCCOc1ccc(CN2CCOCC2)cc1Cl	49.8*	4.7	.	13.9	34.1
O=C1C=C(c2ccc(-c3ccccc3)cc2)C[C@@H](c2ccc(F)cc2)C1	-0.5	.	16.4	19.8	.
CCn1c(SCC(=O)c2ccc(Cl)cc2)nnc1-c1ccoc1C	9.3	40.3	14.4	5.1	75.0*
O=[N+]([O-])c1ccc(N2CCc3ccccc3C2)cc1	32.7	71.4	.	1.8	72.6*
CC(CC(=O)Nc1ccc2c(c1)OCO2)c1ccccc1 (configuration not stated)	17.3	4.5	41.3	5.9	2.7
Cc1cccc(NC(=O)Cc2noc3ccccc23)c1	60.0*	12.4	.	.	22.3
CNc1cc(-c2cccc(N(C)C)c2)ncn1	31.5	.	.	-0.4	.
CN(C)C(=O)c1cccc(-c2cccc(-c3nc(C(=O)N4CCOCC4)cc4c3[C@H](CCO)N([S@@](=O)C(C)(C)C)C4)c2)c1	-2.1	.	.	.	.
COc1ccc(NC(=O)CSCc2ccccc2C)cc1	66.7*	14.2	20.9	.	32.5
CC(C)NC(=O)Nc1cccc2c1O[C@H](CN(C)C(=O)Nc1cccc3ccccc13)[C@H](C)CN([C@H](C)CO)C2=O	3.3	.	.	.	.
